High-throughput results: PubChem, National Center for Advancing Translational Sciences (NCATS)
The list is not random: actives were taken first. Their share in the collection is about 10%.
HEK293 tox – kills HEK 293 cells | HEK 293 viability, ATP luminescence (CellTiter-Glo), 48-72 h | Potency, µM (doses to about 115 µM), inactives show at the top dose activity change, negative = cytotoxicity, usual class: inhibitors | 94,000 compounds, 6.6% hits; further: nearly all actives have a fitted effect of over 60% in size
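HEK 293 cells seeded at 250 cells/well were exposed to compound for 48 or 72 hr at 37 degree Celsius. Viability taken as ATP content by CellTiter-Glo luminescence.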
Luciferase inh – inhibitors of firefly (Photinus pyralis) luciferase; P08659; purified P. pyralis luciferase, luminescence, biochemical; Potency, µM (highest dose often 115 µM), most hits filed as inhibitors; 76,000 compounds, 2.5% hits; AID 1347043; further: nearly all actives have a fitted effect of over 65% in size
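Luminescence read by CCD imaging after purified firefly luciferase (10nM final) was added to substrate buffer holding 10uM D-luciferin and 10uM ATP, pH 7.5, pre-dosed with compound.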
GPT2 inh – blocks human glutamate pyruvate transaminase 2. Q8TD30. Recombinant GPT2, coupled pyruvate oxidase/HRP Amplex Red fluorescence. Potency, µM (titrated, usually from 57.7 µM), for inactives: at the highest dose activity change, negative = inhibition, usual class: inhibitors. 100,000 compounds, 0.25% hits. AID 1671188; further: nearly all actives have a fitted effect of over 60% in size
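GPT2 10ng/uL, a-KG 250uM, L-Ala 2mM, HEPES pH7.5 + 0.0001% Tween; 30 min RT. Then Amplex mix (PO/HRP/ThPP), 30 min RT dark, fluorescence. AOA 50uM used as positive control.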
hNpr1 antagonist – antagonists of human natriuretic peptide receptor Npr1; AID 1347048; 76,000 compounds, 1.6% hits; Potency, µM (titrated, usually from 46.3 µM), for the others: top-dose activity change, negative = inhibition, most hits filed as inhibitors; HEK293 hNpr1 GloSensor cGMP, ANP-stimulated luminescence; P16066; calls by dose curve; further: nearly all actives have a fitted effect of over 60% in size
Target sequence (P16066 whole entry, looked up): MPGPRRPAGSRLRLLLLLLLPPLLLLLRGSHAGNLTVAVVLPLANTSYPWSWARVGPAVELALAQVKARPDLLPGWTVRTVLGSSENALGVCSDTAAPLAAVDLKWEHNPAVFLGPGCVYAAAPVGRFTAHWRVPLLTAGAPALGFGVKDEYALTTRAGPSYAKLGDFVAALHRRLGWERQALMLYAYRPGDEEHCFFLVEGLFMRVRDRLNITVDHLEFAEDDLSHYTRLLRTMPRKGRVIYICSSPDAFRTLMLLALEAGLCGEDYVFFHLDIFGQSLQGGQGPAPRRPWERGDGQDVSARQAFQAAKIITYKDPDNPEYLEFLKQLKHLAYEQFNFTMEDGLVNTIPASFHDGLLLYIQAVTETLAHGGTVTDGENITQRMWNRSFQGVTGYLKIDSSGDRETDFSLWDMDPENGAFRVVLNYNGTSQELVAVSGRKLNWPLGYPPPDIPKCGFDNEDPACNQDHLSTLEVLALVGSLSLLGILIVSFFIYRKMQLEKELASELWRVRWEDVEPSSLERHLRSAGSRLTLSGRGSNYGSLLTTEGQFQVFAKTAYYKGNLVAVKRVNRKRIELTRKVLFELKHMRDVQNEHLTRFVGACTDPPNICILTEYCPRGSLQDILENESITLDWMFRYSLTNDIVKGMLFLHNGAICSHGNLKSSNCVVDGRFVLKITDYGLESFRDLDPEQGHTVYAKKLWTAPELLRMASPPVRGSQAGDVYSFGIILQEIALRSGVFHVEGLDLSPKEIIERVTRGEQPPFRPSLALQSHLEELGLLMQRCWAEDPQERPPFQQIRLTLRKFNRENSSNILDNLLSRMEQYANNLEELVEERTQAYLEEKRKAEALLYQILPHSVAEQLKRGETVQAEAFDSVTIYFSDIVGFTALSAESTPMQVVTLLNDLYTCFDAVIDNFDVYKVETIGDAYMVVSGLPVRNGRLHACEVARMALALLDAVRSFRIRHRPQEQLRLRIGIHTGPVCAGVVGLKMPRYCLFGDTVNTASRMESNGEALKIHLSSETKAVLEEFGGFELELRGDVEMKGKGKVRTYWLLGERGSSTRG
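HEK293 cells stably expressing human Npr1 and cGMP GloSensor pGS-40F, loaded 2 h with 2% GloSensor reagent, given compound 30 min at room temperature. Luminescence read before and 20 min after 0.1 nM hNppA.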
NIH3T3 tox – cytotoxic compounds in NIH 3T3 cells; 94,000 compounds, 4.3% hits; NIH 3T3 viability, CellTiter-Glo ATP luminescence, 48-72 h; Potency, µM (titrated, usually from 96.7 µM), inactives show at the top dose activity change, negative = cytotoxicity, usual class: inhibitors; further: nearly all actives have a fitted effect of over 55% in size
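First NIH 3T3 cells are plated at 400 cells/well; next compound is pinned in; then plates incubate 48 or 72 hr at 37 °C; finally CellTiter-Glo is added and luminescence read after 10 min.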
Numbers without * were called inactive; i = inactive; ? = inconclusive; . = not tested or not shown; ! = a repeat was not active; [ ] = remark or other dose. Unless noted, the call rests on the fitted dose curve; in most records, active means well fitted curve in the direction sought with a large enough effect; inconclusive means small, poorly fitted or top-dose-only effect, or another doubt; inactive means no such curve, though single readings can be large; an effect the other way counts as inactive or inconclusive. On the % scale 0 is the no-effect control and ±100 the full control effect; potency means the concentration at half of the fitted maximal effect.

SMILES	HEK293 tox	Luciferase inh	GPT2 inh	hNpr1 antagonist	NIH3T3 tox
O=C(NCc1ccc(F)c(F)c1)C1CCCN(c2ccnc3ccnn23)C1 (stereo not given)	?	.	i	.	?
O=C(Nc1cc(-c2ccncc2)nn1-c1ccccc1)c1ccc(Cl)cc1	79.4µM*	.	5.0%	.	?
CC1(C)Cc2c(cnn2-c2ccc(F)cc2)C(NC(=O)c2cc(C3CC3)[nH]n2)C1 (stereo not given)	79.4µM*	i	-4.0%[11.5 µM]	-15.3%	?
O=C(NCCOc1ccccc1)c1cnc2n1CCN(Cc1ccc(F)cc1)CC2	?	i	-3.8%[88.5 µM]	-18.0%[70.6 µM]	?
Cn1ncc2c(C(=O)NCc3ccc(F)cc3)cc(C(C)(C)C)nc21	100µM*!	.	?	.	?
N#Cc1ccc(NC2CC(c3cc(N4CCC(O)C4)ncn3)C2)nc1 (stereo not given)	-8.7%	i	i	1.3%	15.8µM*
Cc1cccc(CN2CCNc3cnc(-c4ccccc4)cc3C2)c1	?	i	i	-25.5%[70.6 µM]	?
CCc1noc(-c2cn(C3CCN(C(=O)c4cccc5[nH]ccc45)CC3)nn2)n1	?	i	i	-25.9%	-23.5%
CN1CCCC2(CCN(C(=O)CCCOc3ccccc3)C2)C1=O (stereo not given)	-1.9%	28.2µM*	-28.1%	0.8%	0.3%
COCCN1C(=O)c2cccn2CC1CNC(=O)c1ccc(-n2c(C)ccc2C)cc1 (stereo not given)	25.1µM*	.	i	.	?
O=C(CCc1ccccc1)N1C[C@@H](CO)[C@@H]2Oc3ccc(Cl)cc3[C@@H]21	79.4µM*	.	.	.	?
O=C(CCn1ccn2nc3c(c2c1=O)CCCC3)Nc1ccc2c(c1)OCO2	?	?	i	-14.7%	-11.4%
COc1ccc(CCNC(=O)c2ccc3c(c2)N(C)C2CCCN2C3=O)cc1OC (stereo not given)	-12.7%	i	i	-13.8%	-22.2%
O=C(Nc1ccc(Cl)cc1)N1CCN(c2nccc(Nc3ccccc3Cl)n2)CC1	?	.	i	.	?
COc1ccc(N2C(=O)CSC23CCN(C(=O)NCc2ccccc2)CC3)cc1	?	i	i	4.1%	-16.5%
COc1ccccc1-c1cccc(CN2CCC(NC(=O)Nc3ccccc3F)CC2)c1	25.1µM*	.	i	.	17.8µM*
CN(Cc1ccccc1)Cc1nc2c(n1Cc1ccccc1)C(=O)N(Cc1ccccc1F)CCN2	39.8µM*	i	i	-0.1%	?
Cc1nonc1CN1CCN(c2cc(C3CC(N)C3)nc(N)n2)CC1 (stereo not given)	-17.8%	i	i	1.9%	-15.0%
O=C(NC1CCCN(c2cc(-c3ccccc3)[nH]n2)C1)c1cccc(F)c1 (stereo not given)	25.1µM*	?	?	0.0%	?
O=C(NCC(F)(F)F)c1nc2cccnc2n(C2CC2)c1=O	-1.7%[172 µM]	.	-14.4%[88.5 µM]	.	-18.0%[138 µM]
O=C(NC1CCN(c2cc(-c3ccc(F)cc3)[nH]n2)C1)c1cccc(F)c1 (stereo not given)	39.8µM*	i	?	-14.7%	?
CCN1C(=O)Cc2cc(C(=O)NCc3c(C)cc(C)cc3C)ccc21	39.8µM*	i	-14.2%	-13.7%	?
O=C(COc1ccc(-c2nnc3n2CCCC3)cc1)Nc1ccc(Cl)cc1	-21.7%	i	-3.5%	1.2%	-5.4%
Cc1cccc(-c2nc3ccc(C(=O)NCc4ccccn4)cc3o2)n1	?	.	-7.5%[88.5 µM]	.	-27.9%[138 µM]
CC1=C[C@@H](CNCCN(C)C)[C@H](C(C)C)C[C@H]1Cc1nnc(C(C)(C)C)o1	?	i	-6.5%[88.5 µM]	0.9%[70.6 µM]	70.8µM*
SMILES	HEK293 tox	Luciferase inh	GPT2 inh	hNpr1 antagonist	NIH3T3 tox
COc1cc2c(cc1OC)CN(C(=O)/C=C/c1c(-c3ccccc3)n(C)c3ncccc13)CC2	.	.	i	.	.
N[C@@H]1CCN(Cc2ccccc2OCc2ccc(Cl)cc2)C[C@H]1O	22.4µM*	i	i	0.0%	28.2µM*
Cn1ccc2c(C(=O)NCc3cccnc3)nc(-c3cccc(F)c3)cc21	89.1µM*	i	-1.2%[88.5 µM]	?	?
Cc1cc2c(-c3cccc(OC(C)C)c3)nc(-c3c(C)noc3C)cc2[nH]1	28.2µM*	i	0.9%[88.5 µM]	-1.3%[70.6 µM]	50.1µM*
CCCNC(=O)N1CC(Oc2cccc(-c3nc(-c4ccccc4)no3)c2)C1	28.2µM*	i	3.8%	-2.3%	-23.4%
C[S+](=O)([O-])N1CCC(Cn2ccc3c(N4CCOCC4)nc(-c4ccccc4F)cc32)CC1	?	i	-11.2%	-6.8%	-33.1%
O=C1Nc2ccccc2CN(Cc2ccccc2)C12CCNC2 (stereo not given)	?	.	-2.8%[88.5 µM]	.	89.1µM*
CS(=O)(=O)N[C@@H]1C[C@H](Cn2cc(-c3cccnc3)nn2)[C@@H](O)[C@H]1O	i	i	i	2.4%[70.6 µM]	i
CCn1cc(C(=O)N2CCCC(C(=O)Nc3cccc(-c4cc5ccccc5[nH]4)c3)C2)cn1 (stereo not given)	39.8µM*	?	-3.7%	-4.6%	?
COc1ccc(C(=O)N2C[C@@H](CO)[C@H](NC(=O)c3ccccc3)C2)c(OC)n1	i	.	i	.	-3.3%
COc1ccc(-c2cnc([C@@H]3COCCN3Cc3cn(C)c4ccccc34)[nH]2)cc1	?	i	1.8%[88.5 µM]	?	63.1µM*
Cc1c(CN2CCCC(c3ccc(C(=O)O)cc3)C2)cnn1C (stereo not given)	2.6%	i	?	-1.3%	4.4%
CCCCOc1ccc(-c2nc(C3CC(=O)N(c4ccc(OC)cc4)C3)no2)cc1 (stereo not given)	-0.5%	i	-9.2%	5.8%	-7.3%
O=C(CC(c1ccc(Cl)cc1)c1c[nH]c2ccc([N+](=O)[O-])cc12)N1CCOCC1 (stereo not given)	39.8µM*	i	-19.1%	?	?
CC(C)n1cc(CN2CC[C@@H](c3ccc4ccccc4c3)[C@H](O)C2)cn1	?	i	2.4%	-11.7%	?
COc1ccccc1-c1cc(C(=O)N(C)C)nn2cnnc12	i	.	i	.	i
O=[S+]([O-])(c1ccccc1)N1CCNc2cnc(Nc3cccc(F)c3)nc2C1	89.1µM*	i	-9.3%[88.5 µM]	?	?
